INHIBITION data for 101 molecules are collected here from ChEMBL document CHEMBL4513216, “Probing the Open Global Health Chemical Diversity Library for Multistage-Active Starting Points for Next-Generation Antimalarials” (ACS Infect Dis, 2020).

Hit rate of the full screen: of about 68,000 compounds, about 2,700 (4%) showed an effect of 50% or more. Shown is part of a subset that was picked to be rich in strong results.

This assay deals with Plasmodium berghei. Kind of assay: Screen against P. berghei liver stage (PbLuc), transformed with Luciferase, at 2uM. It is filed as functional, HepG2. The note with it: tested at 2 uM.
Consider `COc1ccc2c(ccn2CCC(=O)/N=c2\[nH]nc(C3CCCO3)s2)c1` (stereo unspecified), for which the INHIBITION came to 1.57%. Take `c1ccc2c(c1)SCCC2NCc1ccc(N2CCOCC2)cc1` (stereo unspecified): the INHIBITION is on record as 15.16%. On to `Cn1c(=O)oc2cc(Nc3nccnc3C#N)ccc21`, for which the INHIBITION is reported as 9.42%.

As for `COC[C@@]12CCO[C@@H]1CCN(C(=O)COc1ccc(C)cc1)C2`, the INHIBITION is given as -42.87%. Regarding `Cc1nn(C)c(C)c1Cc1nc(N(C)C)no1`, the INHIBITION is 20.71%.

Consider `c1c[nH]c(-c2cn(CCSc3cnn[nH]3)nn2)n1`, for which the INHIBITION is given as 11.19%. Take `CC(=O)Nc1nc(CN2CCOC(Cn3cncn3)C2)cs1` (stereo unspecified): the INHIBITION is -0.13%.

For the molecule `c1ccc(C2CCCCN2Cc2nc(-c3cnccn3)no2)nc1` (stereo unspecified), the INHIBITION amounted to 6.92%. On to `CN1CCOC(CNCC(=O)NCCc2ccc(F)cc2)C1` (stereo unspecified), for which the INHIBITION is -8.14%. As to `CS(=O)(=O)c1cc(Cl)cnc1C1CCN(C(=O)C2CC2)CC1`, the INHIBITION is recorded as -14.56%. Consider `Cc1ccc(CN2CCn3cc(CN4CCN(C)CC4)nc3C2)cc1`, for which the INHIBITION is 18.32%. Consider `Cn1nnc2c1C(COCC1CC1)CN(C(=O)C1=CCCC1)C2` (stereo unspecified), for which the INHIBITION is 22.68%. In the case of `Cc1nc(N)cc(N2CCCC(COc3cccc(F)c3)C2)n1` (stereo unspecified) it was 59.8%; in that of `CCCS(=O)(=O)N1C[C@@H]2CN(Cc3ccoc3)CCO[C@@H]2C1`, 33.4%. Regarding `O=C(Nc1cnc2n1CCCC2)C1CCCN1C1CCNCC1` (stereo unspecified), the INHIBITION is -26.04%. For the molecule `CCCS(=O)(=O)N1CCC2(CC1)CN(c1ccccn1)CCO2`, the INHIBITION worked out at 72.41%.

For the molecule `Cn1c(=O)n(C)c2cc(C3SCC(=O)Nc4ccsc43)ccc21` (stereo unspecified), the INHIBITION came out at 74.91%.

In the case of `CC(C)NC(=O)N1CCN(CC2CC2)CC2(CC(=O)N(C)C2)C1` (stereo unspecified), the INHIBITION amounted to 49.9%.

With `Cc1ccc2nnc(C(=O)NCCCn3cccn3)nc2c1`, the INHIBITION is on record as -41.49%. Turning to `CCCS(=O)(=O)N1C[C@@H](c2nc(C)no2)C[C@H]2OCC[C@H]21`, the INHIBITION is -27.12%. The same measure for `COCCO[C@H]1CCN(C(=O)c2ccno2)[C@H]1Cc1cnn(C)c1`: 1.02%; for `Cc1nc(C)n(C2CCCN(C(=O)c3csc(C)n3)C2)n1` (stereo unspecified): -47.87%; for `Cc1ccsc1C(O)CNC(=O)Cc1ccc(S(=O)(=O)C(C)C)cc1` (stereo unspecified): 16.03%. Take `NCC1CCCCN1Cc1cc(O)c2cccc(F)c2n1` (stereo unspecified): the INHIBITION is on record as -20.95%.

For the molecule `O=C(CCNc1ncccn1)NCc1ccc(Br)s1`, the INHIBITION turned out to be 64.22%. In the case of `O=C(c1cnc(-c2cccs2)s1)N1CCCC(n2cccn2)C1` (stereo unspecified) it was 42.18%; in that of `OC1CN(Cc2ccccc2)CCN(c2ccncc2)C1` (stereo unspecified), 1.42%; in that of `CCCc1cc(CN(C)C2CSCCSC2)n[nH]1`, -71.03%. Consider `Cc1ccc(C(=O)N2CCC3(CCC(C(=O)NCC4CC4)O3)CC2)o1` (stereo unspecified), for which the INHIBITION is 38.09%.

On to `CC(C)(C)NC(=O)CNc1ncc(Br)cn1`, for which the INHIBITION worked out at -20.72%. With `Cc1ccc(Oc2c(F)cccc2OC[C@@H](N)CC(C)C)cc1`, the INHIBITION is recorded as 16.01%. On to `COCCN1CCCC2(CCN(c3nccc4ccccc34)C2)C1=O` (stereo unspecified), for which the INHIBITION came to 50.61%. As to `CC(C)(C)CC(NC(=O)N1CCC(C(N)=O)CC1)C(F)(F)F` (stereo unspecified), the INHIBITION is on record as 4.34%. As for `Cc1cccc(CN(Cc2ccccn2)Cc2ncc(C(C)(C)C)o2)c1`, the INHIBITION is 43.44%. The same measure for `COc1ccnc(C(=O)N2CCCC(c3noc(C)n3)C2)c1` (stereo unspecified): 11.71%; for `O=C(CN1CCOC(CNc2cccnn2)C1)NCc1ccccn1` (stereo unspecified): 33.12%; for `CN(C)C(=O)CO[C@H]1CN(Cc2ccc(F)cc2)[C@@H]2CCCO[C@H]12`: -84.27%. The same measure for `CCN(Cc1cc(F)c(OC)c(Cl)c1)Cc1noc(CC(C)C)n1`: 71.91%; for `COc1ccccc1CC(=O)NS(=O)(=O)c1ccc(C(N)=O)cc1`: 1.5%. The same measure for `COc1cc2c(cc1OC)CN(C(=O)NC(C)c1nncn1C)CC2` (stereo unspecified): -23.92%; for `CC(C)c1nnc2n1CCN(C(=O)CN(C)Cc1ccccc1)C2`: -58.05%. Regarding `O=C(Cn1cnc(NC(=O)CC2CCCC2)n1)NCc1ccccc1`, the INHIBITION was found to be 67.59%. In the case of `Cc1nn(C)cc1C(=O)N1CCCn2nc(CN3CC[C@H](F)C3)cc2C1`, the INHIBITION was found to be -11.76%. The same measure for `CN(C)c1ccc(NC(=O)NCc2ccc(Cl)s2)cn1`: 17.62%. As to `COc1ncc(C2CC(=O)NCc3nc4ccccn4c32)cn1` (stereo unspecified), the INHIBITION is -36.24%. On to `COc1cc(N2C[C@@H](C)[C@](O)(C3CC3)C2)nc(N)n1`, for which the INHIBITION worked out at 56.12%. For `Cc1ccc(-c2ccc(Cl)nn2)cc1S(N)(=O)=O`, the INHIBITION is given as -62.18%. Regarding `CCN(Cc1ccccc1)C(=O)CN1CCCC(Cn2cncn2)C1` (stereo unspecified), the INHIBITION is listed as 33.16%. Take `Cc1cc(C)n(CC2CCCN2CCS(C)(=O)=O)n1` (stereo unspecified): the INHIBITION is recorded as -6.16%.

With `CCCc1nc(CN2CCOC(Cn3cncn3)C2)cs1` (stereo unspecified), the INHIBITION was determined as 53.98%. On to `Cc1ccc(C(CNCc2ccncc2)N2CCOCC2)s1` (stereo unspecified), for which the INHIBITION was -27.89%. The same measure for `COCCn1ccc(NC(=O)Nc2ccncc2)n1`: 1.94%; for `Cc1cnn(CC2CCCN2C(=O)c2ccc(-n3cccn3)nc2)c1` (stereo unspecified): -26.85%; for `COc1ccc(C2CCCN2C(=O)NCCNc2ccccn2)cc1` (stereo unspecified): -34.82%. Turning to `Cc1nc(NC(=O)c2c3c(nn2C2CCS(=O)(=O)C2)CCC3)sc1C` (stereo unspecified), the INHIBITION stood at 20.76%. For the molecule `O=C(CCCc1nc(-c2ccccc2)no1)N1CCN(CCO)CC1`, the INHIBITION is listed as 41.76%. The same measure for `O=C1NCCN1C1CCCN(Cc2coc(-c3ccc(F)cc3)n2)C1` (stereo unspecified): 60.21%; for `c1ccc2c(c1)N(CC1CCOC1)CC21CCN(c2cnccn2)CC1` (stereo unspecified): -39.01%. Take `CCCc1n[nH]c(C2CN(C(=O)c3ccc[nH]3)CCO2)n1` (stereo unspecified): the INHIBITION is recorded as -70.51%.

On to `O=C1N[C@@H]2CCN(C(=O)C3CC3)[C@@H]2C(=O)N1c1ccc(F)cc1`, for which the INHIBITION came out at 34.24%. For the molecule `COCCN1C(=O)CCC12CCC(NCc1cccnc1OC)CC2` (stereo unspecified), the INHIBITION is reported as 12.95%. In the case of `CCC[C@@H]1CN(Cc2cc3c(cc2OC)OCCO3)C[C@H]1C(=O)O` it was 19.59%.

On to `Cc1cc(C(=O)N2CCc3nc(C4CCCN4)ncc3C2)cs1` (stereo unspecified), for which the INHIBITION is 40.31%. Turning to `O=C(Cn1cccn1)N1CCc2[nH]nc(-c3ccc4c(c3)OCO4)c2C1`, the INHIBITION stood at 37.41%. Regarding `CC(C)Oc1ccc(CSc2nnc(CN3CCCC3=O)o2)cc1`, the INHIBITION is recorded as 0.63%. Regarding `O=c1c2cnc(N3CCCCC3)nc2ccn1Cc1ccco1`, the INHIBITION is on record as -77.67%. The same measure for `Cc1ccccc1SC1CCN(C(=O)C2[C@H]3CNC[C@@H]23)CC1` (stereo partly specified): 2.49%; for `N#CCCN(C(=O)CN1CCCC1c1ccsc1)c1ccccc1F` (stereo unspecified): 73.05%.

Regarding `CCC(=O)N1CCC2(CC1)CNC(=O)c1cc(C)ccc1O2`, the INHIBITION was 61.99%. As for `Cc1cc(NC(=O)NCC(O)c2ccc(F)cc2)n(C)n1` (stereo unspecified), the INHIBITION is recorded as 50.75%. Regarding `COc1ccc(NC(=O)C(c2ccc(OC)cc2)N2CCOCC2)cc1` (stereo unspecified), the INHIBITION is 27.22%.

Take `O=C(c1ccc(Cl)o1)N1CCCC(c2cc(C(F)(F)F)[nH]n2)C1` (stereo unspecified): the INHIBITION is given as -102.06%. In the case of `COc1ccc(-c2cnc(CN3CCCC3Cn3cccn3)o2)cc1` (stereo unspecified), the INHIBITION is on record as -36.73%. As for `CC(C)CN1CCCC1c1cc[nH]n1` (stereo unspecified), the INHIBITION is listed as 17.29%. In the case of `Cc1cc2c(=O)n3c(nc2s1)CCN(C(=O)c1cn(C)nc1C)CC3`, the INHIBITION is recorded as 66.16%. `CN1CCCC1CCNC(=O)c1ccccc1-n1cc(CN)cn1` (stereo unspecified): the INHIBITION is given as -10.49%.

Consider `O=C(CCc1cc2n(n1)CCCNC2)N1CCSCC1`, for which the INHIBITION was found to be -9.98%. As to `CCCn1ncc2c(C(=O)Nc3cnn(CC)c3C)cc(C3CC3)nc21`, the INHIBITION came to 34.52%.

For the molecule `Cn1cnc(S(=O)(=O)NCC2(O)CCc3ccccc3C2)c1` (stereo unspecified), the INHIBITION is listed as 53.33%. For `Nc1ncnc2nc(C3CCN(C(=O)Cc4ccccc4)C3)ccc12` (stereo unspecified), the INHIBITION is -7.22%. Regarding `COc1cccc(OCC(=O)NS(=O)(=O)c2ccc(Br)s2)c1`, the INHIBITION is reported as -4.22%. The same measure for `Cn1ccnc1CNCCNc1ncc(Cl)cc1Cl`: 57.43%. Consider `O=C(Cc1ccncc1)N(CCO)CCSc1ccc(Cl)cc1`, for which the INHIBITION amounted to 47.2%.

For the molecule `O=C(c1ccco1)N1CCCC2(CN(Cc3ccsc3)CCO2)C1` (stereo unspecified), the INHIBITION is -26.14%. On to `Cc1ccc(NS(=O)(=O)c2cc3c(c(C(=O)O)c2)OCCO3)c(F)c1`, for which the INHIBITION is given as 57.95%. For the molecule `CN(CCc1ccccn1)C(=O)c1cn2c(n1)CNCC2`, the INHIBITION is 25.55%. In the case of `O=C(NCCCN1CCOCC1)c1ccn(COc2ccc(F)cc2)n1`, the INHIBITION came out at 58.42%. `c1ccc(-c2nc(CN3CCOC(Cn4cccn4)C3)co2)cc1` (stereo unspecified): the INHIBITION is given as 62.13%. As to `CC(CNC(=O)c1cc(Cl)ccc1F)N1CCCC1` (stereo unspecified), the INHIBITION is 50.94%.

Consider `CCn1nc(CC(C)C)cc1C(=O)NCC(F)(F)F`, for which the INHIBITION is on record as 1.04%.

`COc1ccc2c(C)c(C(=O)NC3CCN(S(C)(=O)=O)CC3)oc2c1`: the INHIBITION was 11.9%. For `CN1CCC(c2cccc(CCC(=O)NCC(N)=O)n2)CC1`, the INHIBITION is on record as 7.64%. `Cc1cc(C(=O)N2C[C@@H](C(=O)O)[C@H](C(C)C)C2)cs1`: the INHIBITION is -3.66%. For `O=C(c1ccoc1)N1CCO[C@]2(CCC[C@@H]2COCc2ccncc2)C1`, the INHIBITION came out at 35.48%.

As to `CC(C)(O)CN1CCN(C(=O)c2ccn(-c3cccc(F)c3)n2)CC1`, the INHIBITION is 65.76%. As for `CCOc1ncccc1NC(=O)N1CCCN(C(=O)OC)CC1`, the INHIBITION came to 12.81%. The same measure for `Cc1ccc(N2CC[C@H]3O[C@@H](C(=O)N4CCCO4)CC[C@H]32)nn1`: -28.58%; for `O=C(NCCc1nnc2n1CCCCC2)N1CCC2(CCOC2)C1` (stereo unspecified): 69.67%; for `Cc1cc(C)n(CC2CN(Cc3nc(C4CC4)no3)CCO2)n1` (stereo unspecified): 37.31%. The same measure for `CCNc1c(NC(=O)NCCOC)c(=O)oc2ccccc12`: -25.41%; for `CC(C)NC(=O)N1CCC(c2nnc3n2CCNC3)CC1`: 13.28%.
